Measurements taken from PubChem BioAssay (Tox21).
Inconclusive results are not listed. The source made the active and inactive calls. Unless noted, the call rests on the fitted dose curve; in most records, active means well fitted curve in the direction sought with a large enough effect in the repeat runs; inconclusive means weak or mixed curves; inactive means no such curve, though single readings can be large; an effect the other way counts as inactive or inconclusive.

What was measured:
[1] = qHTS assay to identify small molecule agonists of the hypoxia (HIF-1) signaling pathway - cell viability counter screen (AID 1224844; calls by dose curve; further: nearly all actives have a fitted effect of over 50% in size)
Outline: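 Tox21 10K compounds were added to HRE-bla ME-180 cells (0.5% dialyzed FBS) and incubated 17 hrs at 37C; ATP-based CellTiter-Glo luminescence then reported cell viability in the same wells.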

[2] = qHTS assay to identify small molecule agonists of H2AX (AID 1224845; active means well fitted activation curve with a large enough effect in the signal ratio in the repeat runs, not every such curve was filed as active; the % refers to the signal ratio)
Outline: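 Wild-type CHO-K1 cells plated overnight, then exposed 3 hr at 37C to compounds at 15 concentrations (0.76% DMSO). Lysed, then HTRF anti-pH2AX(S139)-cryptate/anti-H2AX-d2 detection after 24 hr at room temperature; emissions 665 and 620 nm.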

[3] = qHTS assay to identify small molecule agonists of the hypoxia (HIF-1) signaling pathway (AID 1224846; active means well fitted activation curve with a large enough effect in the signal ratio in the repeat runs, not every such curve was filed as active; the % refers to the signal ratio)
Outline: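 Steps: seed ME-180 HRE-bla cells (2,000/well, 0.5% dialyzed FBS); incubate 5 hrs at 37C; pin-transfer compounds or DMSO; incubate 17 hrs; add LiveBLAzer B/G substrate CCF4-AM; measure reporter activation by FRET.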

[4] = qHTS assay to identify small molecule agonists of H2AX - cell viability counter screen (AID 1224847; calls by dose curve; further: top concentration of the series differs between compounds; nearly all actives have a fitted effect of over 30% in size)
Outline: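 Quantitative HTS viability measurement: CHO-K1 wild-type cells in serum (10% FBS) medium, short 3 hr drug exposure at 37C with 0.76% DMSO, CellTiter-Glo luminescent detection.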

[5] = qHTS assay to identify small molecule antagonists of the estrogen related receptor (ERR) signaling pathway from Tox21 library (AID 1224848); further: nearly all actives have a fitted effect of over 50% in size; further: potency means the concentration at half of the fitted maximal effect
Outline: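 Screening used an ERR reporter line supplied by NTP, exposed for 18 h at 37 C to library compounds delivered in DMSO. Signal was luciferase luminescence developed with ONE-Glo at room temperature for 30 min.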

[6] = qHTS assay to identify small molecule agonists of the estrogen related receptor (ERR) signaling pathway from Tox21 library (AID 1224849; calls by dose curve; further: nearly all actives have a fitted effect of over 15% in size); settings: ERR reporter cell line, ONE-Glo luciferase, 18 h; at 92.4 µM (top of the series) unless noted
Outline: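 Agonist signal is luciferase luminescence from an ERR reporter cell line treated 18 h at 37 C with DMSO-dissolved compounds, read 30 min after ONE-Glo addition at room temperature.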

[7] = qHTS RealTime-Glo MT Cell Viability Assay in HepG2 cells - 24 hour (AID 1224867); further: nearly all actives have a fitted effect of over 50% in size
Outline: (§1)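 HepG2 cells were seeded at 600 cells/well together with NanoLuc luciferase and a cell-permeant prosubstrate, preincubated 5 h at 37 C/5% CO2, then pin-dosed with compounds in DMSO. Nonlytic luminescence from viable cells was read at each time point.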

[8] = A CellTox Green Cytotoxicity Assay to monitor cytotoxicity in HEK293 cells - 0 hour (AID 1224869); further: nearly all actives have a fitted effect of over 50% in size
Outline: (§2)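 Cytotoxicity was tracked continuously in HEK293 cells by a DNA-binding dye excluded from viable cells. Compounds were transferred in DMSO 5 h after seeding; fluorescence was recorded at intervals up to 40 h.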

[9] = qHTS RealTime-Glo MT Cell Viability Assay in HepG2 cells - 40 hour (AID 1224870); further: nearly all actives have a fitted effect of over 50% in size; further: potency means the concentration at half of the fitted maximal effect
Outline: (§3)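 HepG2 cells mixed with RealTime-Glo MT reagents (NanoLuc plus cell-permeant prosubstrate) were seeded at 600 cells/well, incubated 5 h at 37 C/5% CO2, then pinned with compounds in DMSO; nonlytic luminescence tracked viability during 40 h treatment.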

[10] = A CellTox Green Cytotoxicity Assay to monitor cytotoxicity in HEK293 cells - 40 hour (AID 1224871); further: nearly all actives have a fitted effect of over 45% in size; further: potency means the concentration at half of the fitted maximal effect
Outline: as §2

[11] = A CellTox Green Cytotoxicity Assay to monitor cytotoxicity in HEK293 cells - 24 hour (AID 1224875); further: nearly all actives have a fitted effect of over 45% in size; further: potency means the concentration at half of the fitted maximal effect
Outline: as §2

[12] = A CellTox Green Cytotoxicity Assay to monitor cytotoxicity in HepG2 cells - 16 hour (AID 1224876); further: nearly all actives have a fitted effect of over 45% in size
Outline: (§4)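 Real-time, homogeneous cytotoxicity readout: dead-cell DNA staining by CellTox Green in HepG2 monolayers, fluorescence measured at timed intervals up to 40 h of continuous compound exposure.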

[13] = qHTS RealTime-Glo MT Cell Viability Assay in HepG2 cells - 32 hour (AID 1224877); further: nearly all actives have a fitted effect of over 55% in size
Outline: as §1

[14] = A CellTox Green Cytotoxicity Assay to monitor cytotoxicity in HepG2 cells - 24 hour (AID 1224878); further: nearly all actives have a fitted effect of over 45% in size; further: potency means the concentration at half of the fitted maximal effect
Outline: as §4

[15] = A CellTox Green Cytotoxicity Assay to monitor cytotoxicity in HepG2 cells - 40 hour (AID 1224879); further: nearly all actives have a fitted effect of over 40% in size; further: potency means the concentration at half of the fitted maximal effect
Outline: as §4

[16] = qHTS RealTime-Glo MT Cell Viability Assay in HEK293 cells - 0 hour (AID 1224880)
Outline: (§5)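 Nonlytic bioluminescent viability monitoring. HEK293 at 600 cells/well with reagent; 5 h settle; compound transfer by pintool; plates held at 37 C and read at set time points.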

[17] = qHTS RealTime-Glo MT Cell Viability Assay in HEK293 cells - 32 hour (AID 1224868)
Outline: (§6)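 HEK293 cells were seeded at 600 cells/well together with NanoLuc luciferase and cell-permeant prosubstrate, preincubated 5 h at 37 C/5% CO2, then given compound in DMSO by pintool. Luminescence from viable-cell prosubstrate reduction was read repeatedly over 40 h.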

[18] = qHTS RealTime-Glo MT Cell Viability Assay in HEK293 cells - 16 hour (AID 1224872)
Outline: as §6

[19] = qHTS RealTime-Glo MT Cell Viability Assay in HepG2 cells - 8 hour (AID 1224873); further: nearly all actives have a fitted effect of over 55% in size
Outline: as §3

[20] = qHTS RealTime-Glo MT Cell Viability Assay in HEK293 cells - 40 hour (AID 1224874); settings: RealTime-Glo luminescence; max response: hits give low values; further: nearly all actives have a fitted effect of over 50% in size
Outline: as §5
On the % scale 0 is the no-effect control and ±100 the full control effect.

CC(C)(O)c1ccc(CNC(=O)c2cccnc2Oc2ccc(F)cc2)cc1
active: Potency [5] 30.6 µM
inactive: Potency [1] | Potency [2] | Potency [3] | Potency [4] | activity change, positive = activation [6] -45% | Potency [7] | Potency [8] | Potency [9] | Potency [10] | Potency [11] | Potency [12] | Potency [13] | Potency [14] | Potency [15] | Potency [16]

OC(C#CCN1CCCC1)(c1ccccc1)c1ccccc1
inactive: Potency [1] | Potency [2] | Potency [3] | Potency [4] | Potency [5] | Potency [17] | Potency [8] | Potency [9] | Potency [10] | Potency [18] | Potency [19] | max response [20] -8.96% | Potency [11] | Potency [13] | Potency [14] | Potency [15] | Potency [16]

C[Si](C)(CCCN)O[Si](C)(C)CCCN
inactive: Potency [1] | Potency [2] | Potency [3] | Potency [4] | Potency [5] | activity change, positive = activation [6] -0.594% | Potency [17] | Potency [8] | Potency [9] | Potency [10] | Potency [18] | Potency [19] | max response [20] -16% | Potency [11] | Potency [12] | Potency [13] | Potency [14] | Potency [16]

C[N+]1(CC2COC(c3ccccc3)(C3CCCCC3)O2)CCCCC1 (configuration not stated)
active: Potency [9] 23.9 µM
inactive: Potency [1] | Potency [2] | Potency [3] | Potency [4] | Potency [5] | activity change, positive = activation [6] -8.13% [at 42.5 µM] | Potency [8] | Potency [10] | Potency [18] | Potency [19] | Potency [11] | Potency [12] | Potency [14] | Potency [15] | Potency [16]

CN1CCC(N(Cc2cccs2)c2ccccc2)CC1
active: Potency [10] 19 µM | Potency [11] 19 µM | Potency [14] 10.7 µM | Potency [15] 21.3 µM
inactive: Potency [1] | Potency [2] | Potency [3] | Potency [4] | Potency [5] | activity change, positive = activation [6] 0.685% [at 42.5 µM] | Potency [17] | Potency [9] | Potency [18] | Potency [19] | max response [20] -14.7% | Potency [16]

CN1C[C@H]2c3ccccc3Oc3ccc(Cl)cc3[C@@H]2C1
active: Potency [15] 26.8 µM
inactive: Potency [1] | Potency [2] | Potency [3] | Potency [4] | Potency [5] | activity change, positive = activation [6] -3.7% [at 42.5 µM] | Potency [7] | Potency [17] | Potency [8] | Potency [9] | Potency [10] | Potency [18] | max response [20] -21.8% | Potency [11] | Potency [13]

Cc1ncc(CO)c(C=O)c1O
inactive: Potency [1] | Potency [2] | Potency [3] | Potency [4] | Potency [5] | Potency [7] | Potency [17] | Potency [8] | Potency [9] | Potency [10] | Potency [18] | Potency [19] | max response [20] 0.556% | Potency [11] | Potency [12] | Potency [13] | Potency [14] | Potency [15] | Potency [16]

CCC(C)(C)CC
inactive: Potency [1] | Potency [2] | Potency [3] | Potency [4] | Potency [5] | Potency [17] | Potency [8] | Potency [10] | Potency [18] | Potency [19] | max response [20] -9.85% | Potency [11] | Potency [12] | Potency [13] | Potency [14] | Potency [15] | Potency [16]

O=C1OC(CN2CCOCC2)CN1/N=C/c1ccc([N+](=O)[O-])o1 (configuration not stated)
inactive: Potency [1] | Potency [2] | Potency [3] | Potency [4] | Potency [7] | Potency [17] | Potency [8] | Potency [9] | Potency [10] | Potency [18] | Potency [19] | max response [20] -0.929% | Potency [11] | Potency [13] | Potency [14] | Potency [15] | Potency [16]

CC(C)(C)Cl
inactive: Potency [1] | Potency [2] | Potency [3] | Potency [4] | Potency [7] | Potency [17] | Potency [8] | Potency [10] | Potency [18] | Potency [19] | max response [20] 1.73% | Potency [11] | Potency [12] | Potency [13] | Potency [14] | Potency [16]

OCCNCc1ccccc1
inactive: Potency [1] | Potency [2] | Potency [3] | Potency [4] | Potency [7] | Potency [17] | Potency [8] | Potency [9] | Potency [10] | Potency [18] | Potency [19] | max response [20] -10.3% | Potency [11] | Potency [13] | Potency [14] | Potency [15] | Potency [16]

O=C(O)CNCC(=O)O
inactive: activity change, negative = cytotoxicity [1] -0.223% [at 6.97 µM] | activation (H2AX phosphorylation) [2] 4.61% [at 14 µM] | activation [3] 0.217% [at 7.01 µM] | activity change, negative = cytotoxicity [4] -1.6% [at 14 µM] | activity change, negative = cytotoxicity [7] 0.0678% [at 6.97 µM] | activity change, negative = cytotoxic [17] -9.97% [at 6.97 µM] | cytotoxicity [8] -0.535% [at 6.97 µM] | activity change, negative = cytotoxic [9] 1.89% [at 6.97 µM] | cytotoxicity increase [10] 3.68% [at 6.97 µM] | activity change, negative = cytotoxicity [18] -7.32% [at 6.97 µM] | max response [20] -8.46% | activity change [11] 3.54% [at 6.97 µM, hits give high values] | activity change, negative = cytotoxic [13] 0.774% [at 6.97 µM] | cytotoxicity [14] -3.31% [at 6.97 µM] | cytotoxicity increase [15] -10.4% [at 6.97 µM] | activity change, negative = cytotoxicity [16] -1.51% [at 6.97 µM]

CN(C)C(=O)NC1(c2ccccc2)CCN(CC[C@@]2(c3ccc(F)c(F)c3)CN(C(=O)c3ccccc3)CCO2)CC1
inactive: Potency [1] | Potency [2] | Potency [3] | Potency [4] | activity change, positive = activation [6] -22.6% | Potency [8] | Potency [9] | Potency [10] | Potency [19] | Potency [11] | Potency [12] | Potency [13] | Potency [14] | Potency [16]

CC1CCC(=O)C1=O (configuration not stated)
inactive: Potency [1] | Potency [2] | Potency [3] | Potency [4] | Potency [7] | Potency [17] | Potency [8] | Potency [9] | Potency [10] | Potency [18] | max response [20] 3.01% | Potency [11] | Potency [12] | Potency [13] | Potency [14] | Potency [15] | Potency [16]
